PubChem BioAssay
Unmarked numbers belong to inactive results. Entries that show only a call come without a potency. For some assays here: Potency and affinity values are given separately. Activity calls are given as the source filed them. Unless noted, the rule behind the calls is not given here.

Experiments:
[1] = antimalarial activity against Dd2 strain (AID 2302;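 active = growth inhibition above 50% at the single 2 µM test dose, taken to imply half-maximal potency below 2 µM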); conditions: P. falciparum Dd2 in RBCs, LDH growth readout, 72 h; at 2 µM; hits give high values
[2] = human hepatoma cell viability loss – ATP luminescence, cytotoxicity control for P. falciparum antimalarial project, primary screen (AID 2303;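 active = inhibition above 50%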); conditions: HepG2 viability, 24-48 h, at 10 µM, hits give high values
[3] = molecular target: L-lactate dehydrogenase (Plasmodium falciparum (isolate CDC / Honduras)) (UniProt Q27743); experiment: PfLDH activity inhibition – cell lysate, 3D7 strain, counter-screen for P. falciparum growth inhibition project (AID 2304); conditions: P. falciparum 3D7 crude extract, LDH APAD/NBT absorbance; at 2 µM; hits give high values
[4] = inhibition of 3D7 malaria parasite growth – strain 3D7 (AID 2306); conditions: P. falciparum 3D7 erythrocytic growth, LDH absorbance, 72 h; at 2 µM; hits give high values
[5] = molecular target: Calcium-dependent protein kinase 1 (Plasmodium falciparum (isolate 3D7)) (UniProt P62344); experiment: PfCDPK1 kinase inhibitors, biochemical, TCAMS library (AID 1159585; cut-off not given, nearly all actives have IC50 up to about 0.98 µM;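 note: inhibitors leave more ATP so luminescence rises with inhibition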); conditions: recombinant PfCDPK1, Kinase-Glo ATP depletion luminescence
[6] = molecular target: Plasmodium falciparum protein kinase 6 (PK6, PF3D7_1337100) (UniProt Q8IDW1); experiment: PfPK6 kinase inhibitors, biochemical, TCAMS library (AID 1159586); conditions: recombinant PfPK6, Kinase-Glo ATP depletion luminescence
[7] = molecular target: Protein kinase 7 (PK7), Plasmodium falciparum 3D7 (PF3D7_0213400) (UniProt Q7YTF7); experiment: inhibition of Plasmodium PK7 catalytic activity – biochemical, TCAMS antimalarial set, Kinase-Glo luminescence (AID 1159587); conditions: recombinant PfPK7, Kinase-Glo ATP depletion luminescence
[8] = molecular target: Calcium-dependent protein kinase 4 (Plasmodium falciparum (isolate 3D7)) (UniProt Q8IBS5); experiment: PfCDPK4 kinase inhibitors, biochemical, TCAMS library (AID 1159588; cut-off not given, nearly all actives have IC50 up to about 0.91 µM); conditions: recombinant PfCDPK4, Kinase-Glo ATP depletion luminescence
Chain of Calcium-dependent protein kinase 4 (Plasmodium falciparum (isolate 3D7)) (Q8IBS5 whole entry, looked up): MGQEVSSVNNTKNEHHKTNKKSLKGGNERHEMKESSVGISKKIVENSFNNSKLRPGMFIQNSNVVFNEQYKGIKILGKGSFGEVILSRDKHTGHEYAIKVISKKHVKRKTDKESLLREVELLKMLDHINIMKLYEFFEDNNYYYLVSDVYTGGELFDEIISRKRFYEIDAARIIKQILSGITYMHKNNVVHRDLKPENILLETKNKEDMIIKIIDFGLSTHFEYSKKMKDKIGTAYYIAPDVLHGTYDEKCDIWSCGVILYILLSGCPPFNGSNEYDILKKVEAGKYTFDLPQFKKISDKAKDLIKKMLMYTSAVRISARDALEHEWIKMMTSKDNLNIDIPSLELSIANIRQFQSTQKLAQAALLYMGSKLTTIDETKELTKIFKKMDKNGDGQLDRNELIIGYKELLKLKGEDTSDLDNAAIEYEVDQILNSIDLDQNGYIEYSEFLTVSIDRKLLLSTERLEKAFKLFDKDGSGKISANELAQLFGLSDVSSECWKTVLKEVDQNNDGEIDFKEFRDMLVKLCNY

Chain of Protein kinase 7 (PK7), Plasmodium falciparum 3D7 (PF3D7_0213400) (Q7YTF7 1-343): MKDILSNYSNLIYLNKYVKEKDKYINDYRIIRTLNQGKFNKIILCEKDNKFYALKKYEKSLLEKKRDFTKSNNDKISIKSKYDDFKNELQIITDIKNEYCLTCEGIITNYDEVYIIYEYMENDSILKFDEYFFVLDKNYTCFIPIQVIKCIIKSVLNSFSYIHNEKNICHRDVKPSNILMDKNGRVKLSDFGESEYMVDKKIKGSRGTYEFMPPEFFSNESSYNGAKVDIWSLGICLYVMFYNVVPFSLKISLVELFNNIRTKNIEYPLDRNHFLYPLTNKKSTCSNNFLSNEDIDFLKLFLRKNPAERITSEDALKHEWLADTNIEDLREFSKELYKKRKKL
Chain of Plasmodium falciparum protein kinase 6 (PK6, PF3D7_1337100) (Q8IDW1 1-305): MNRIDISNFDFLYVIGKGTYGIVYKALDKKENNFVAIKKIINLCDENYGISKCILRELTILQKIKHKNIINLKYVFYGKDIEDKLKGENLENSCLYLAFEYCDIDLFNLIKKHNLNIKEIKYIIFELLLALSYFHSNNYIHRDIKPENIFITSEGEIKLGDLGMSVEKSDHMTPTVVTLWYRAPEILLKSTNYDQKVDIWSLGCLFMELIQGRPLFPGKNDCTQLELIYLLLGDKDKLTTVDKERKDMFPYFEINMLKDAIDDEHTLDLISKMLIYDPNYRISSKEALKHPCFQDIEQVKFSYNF
Chain of Calcium-dependent protein kinase 1 (Plasmodium falciparum (isolate 3D7)) (P62344 whole entry, looked up): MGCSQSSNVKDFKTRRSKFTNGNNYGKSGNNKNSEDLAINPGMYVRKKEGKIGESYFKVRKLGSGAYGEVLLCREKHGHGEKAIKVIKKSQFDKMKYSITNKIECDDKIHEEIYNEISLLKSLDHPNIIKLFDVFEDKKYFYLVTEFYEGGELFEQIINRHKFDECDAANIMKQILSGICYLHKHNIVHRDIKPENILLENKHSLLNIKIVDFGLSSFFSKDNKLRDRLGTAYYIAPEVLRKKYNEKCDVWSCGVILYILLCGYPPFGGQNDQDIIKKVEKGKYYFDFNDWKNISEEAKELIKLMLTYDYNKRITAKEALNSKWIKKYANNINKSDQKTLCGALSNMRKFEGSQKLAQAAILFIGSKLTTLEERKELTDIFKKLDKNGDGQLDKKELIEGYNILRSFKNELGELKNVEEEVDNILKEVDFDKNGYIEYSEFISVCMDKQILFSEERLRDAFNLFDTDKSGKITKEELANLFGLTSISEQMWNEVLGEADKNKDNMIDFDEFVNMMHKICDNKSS
Chain of L-lactate dehydrogenase (Plasmodium falciparum (isolate CDC / Honduras)) (Q27743 whole entry, looked up): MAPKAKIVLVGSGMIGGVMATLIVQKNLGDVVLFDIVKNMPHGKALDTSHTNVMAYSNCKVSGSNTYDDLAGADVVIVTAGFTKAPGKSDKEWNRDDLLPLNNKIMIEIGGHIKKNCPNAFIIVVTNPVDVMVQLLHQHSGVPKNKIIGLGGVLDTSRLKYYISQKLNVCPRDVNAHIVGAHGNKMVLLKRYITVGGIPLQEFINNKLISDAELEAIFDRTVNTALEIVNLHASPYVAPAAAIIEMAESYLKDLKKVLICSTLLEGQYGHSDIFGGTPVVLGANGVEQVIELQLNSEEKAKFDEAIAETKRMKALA

SMILES	growth inhibition [1]	inhibition [2]	inhibition [3]	growth inhibition [4]	outcome [5]	outcome [6]	outcome [7]	outcome [8]
CNc1nc(NN=Cc2cc([N+](=O)[O-])c(Cl)cc2Cl)nc(Nc2cccc(C(F)(F)F)c2)n1	97% (active)	13%	9%	100% (active)	inactive	inactive	inactive	inactive
COc1ccc(NC(=O)Nc2cccc(-c3ccc(-c4nc5c(C)cccc5[nH]4)s3)c2)cc1	32%	23%	8%	101% (active)	inactive	inactive	inactive	inactive
COc1ccccc1C(=O)C1CCCN(C(=O)c2ccccc2C(F)(F)F)C1 (stereo not given)	84% (active)	-9%	-4%	91% (active)	inactive	inactive	inactive	inactive
CN(C)c1ccc(CN2CCCCC(NC(=O)c3cc(-c4ccccc4Cl)cs3)C2)cc1 (stereo not given)	14%	10%	-3%	91% (active)	inactive	inactive	inactive	inactive
CCCC(C)N(Cc1ccc(C(C)(C)C)cc1)C(=O)c1cccc(C#N)c1 (stereo not given)	45%	14%	-9%	86% (active)	inactive	inactive	inactive	inactive
COc1ccc2nccc([C@@H](O)CN3CCC(NCc4cc5ccc(Cl)cc5[nH]4)CC3)c2c1	61% (active)	30%	4%	99% (active)	inactive	inactive	inactive	inactive
COc1ccc(C)cc1NC(=O)CSc1nc2cccnc2n1C1CCCCC1	78% (active)	14%	-8%	89% (active)	inactive	inactive	inactive	inactive
c1ccc(CN2CCc3cc4nccc(N5CCNCC5)c4cc32)cc1	99% (active)	9%	-4%	100% (active)	inactive	inactive	inactive	inactive
NC(=O)c1cccc(Nc2nccc(Nc3ccc(Oc4ccc5ccccc5c4)cc3)n2)c1	31%	15%	5%	96% (active)	inactive	inactive	inactive	inactive
CN1CCC(NCc2ccc(-c3ccc(S(=O)(=O)NCc4ccccc4)cc3)cc2)CC1	51% (active)	40%	2%	99% (active)	inactive	inactive	inactive	inactive
CC(C)(C)N1CCC(N(Cc2ccc(-c3ccc(C(F)(F)F)cc3)cc2)C(=O)Cn2c(CCc3cccc(F)c3F)nc(=O)c3cccnc32)CC1	53% (active)	94% (active)	3%	100% (active)	inactive	inactive	inactive	inactive
CCNc1cc(C)nc(Nc2ccccc2)n1	8%	16%	-1%	92% (active)	inactive	inactive	inactive	inactive
Cc1cc(N(C)CCCN2CCCCC2)nc(Nc2ccc(Cl)cc2)n1	82% (active)	7%	-3%	101% (active)	inactive	inactive	inactive	inactive
COc1ccc2c(NN=Cc3ccc(N(C)C)cc3)ccnc2c1	100% (active)	12%	-1%	102% (active)	inactive	inactive	inactive	inactive
COc1cccc(C(=O)Nc2ccc(Nc3nc(C)cc(N(C)C)n3)cc2)c1	33%	1%	-2%	92% (active)	inactive	inactive	inactive	inactive
O=C(Nc1ccc(C(=O)N2CCN(CCN3CCN(c4cccc(C(F)(F)F)c4)CC3)CC2)cc1)c1ccc(OC(F)(F)F)cc1	25%	38%	7%	95% (active)	inactive	inactive	inactive	inactive
CC(C)COc1ccc(Cl)cc1Cc1ccc(-c2nc3ccc(CCN(C)C)cc3[nH]2)o1	7%	10%	3%	92% (active)	inactive	inactive	inactive	inactive
CCCNCc1ccc(-c2ccc(CN(Cc3ccc4c(c3)OCO4)C(=O)Cc3cccnc3)cc2)nc1	53% (active)	16%	5%	94% (active)	inactive	inactive	inactive	inactive
Oc1cccc(Nc2nc(NCc3ccccc3)c3ccccc3n2)c1	99% (active)	21%	-7%	95% (active)	inactive	inactive	inactive	inactive
CCn1c(SC)nnc1C1CCCN(CC(=O)Nc2nc3ccc(OC)cc3s2)C1 (stereo not given)	81% (active)	-3%	0%	97% (active)	inactive	inactive	inactive	inactive

SMILES	growth inhibition [1]	inhibition [2]	inhibition [3]	growth inhibition [4]	outcome [5]	outcome [6]	outcome [7]	outcome [8]
CCN1CCC(NCc2ccc(-c3ccc(Cl)s3)cc2)CC1	23%	42%	-4%	96% (active)	inactive	inactive	inactive	inactive
Cc1cc(NCCC(=O)Nc2ccccc2)nc(NCCc2cccnc2)n1	4%	-1%	-2%	84% (active)	inactive	inactive	inactive	inactive
C[C@H](NCCC1CCC(NC(=O)N[C@H](C)C(O)(c2ccccc2)c2ccccc2)CC1)c1cccc2ccccc12 (stereo not given in full)	58% (active)	43%	-2%	86% (active)	inactive	inactive	inactive	inactive
Cn1nccc1C(=O)NCCNCc1cccc(-c2ccc(-c3nc4ccc(C(F)(F)F)cc4[nH]3)cc2)c1	98% (active)	51% (active)	-1%	102% (active)	inactive	inactive	inactive	inactive
COc1ccc(CN2CCC(CNCCc3ccccc3Oc3ccccc3)CC2)cc1	56% (active)	99% (active)	0%	85% (active)	inactive	inactive	inactive	inactive
CC(C)Oc1cc2c(cc1NS(=O)(=O)c1ccc(-c3cccs3)cc1)CCN(C)CC2	9%	9%	-4%	88% (active)	inactive	inactive	inactive	inactive
Cc1onc(-c2c(Cl)cccc2Cl)c1C(=O)N1CCc2cc3nccc(N4CCN5CCC[C@H]5C4)c3cc21	58% (active)	3%	-5%	101% (active)	inactive	inactive	inactive	inactive
Cc1cccc2[nH]c(-c3ccc(-c4cccc(CNCCN5CCNCC5)c4)cc3)nc12	2%	9%	1%	85% (active)	inactive	inactive	inactive	inactive
CC(=O)Nc1csc(-c2cnc(/C=C(\C)C[C@@H]3OC[C@H](C[C@@H]4O[C@H]4[C@@H](C)[C@H](C)O)[C@@H](O)[C@H]3O)o2)c1	8%	1%	0%	94% (active)	inactive	inactive	inactive	inactive
O=C(Nc1ccc(F)cc1)c1cnc(N2CCN(c3ccncc3)CC2)c(Cl)c1	81% (active)	41%	-3%	100% (active)	inactive	inactive	inactive	inactive
COc1ccc2ncc(F)c(CCN3[C@@H]4CC[C@H]3CC(NCc3ccc5c(c3)OCCO5)C4)c2n1 (stereo not given in full)	35%	27%	-5%	102% (active)	inactive	inactive	inactive	inactive
Cc1cc(OCC2CCCN(c3ncc(C(=O)NC4CC4)cc3Cl)C2)ccc1F (stereo not given)	68% (active)	3%	-1%	88% (active)	inactive	inactive	inactive	inactive
CC(C)(C)c1ccc(-c2cc(C(=O)N[C@@H](CO)C(=O)O)on2)cc1 (tested in a mixture with another compound)	-2%	1%	-1%	87% (active)	inactive	inactive	inactive	inactive
NC1CCN(Cc2cccc(-c3ccc(-c4nc5ccc(F)cc5[nH]4)cc3)c2)C1 (stereo not given)	99% (active)	24%	-1%	99% (active)	inactive	inactive	inactive	inactive
O=C(Nc1ccc(-n2ccc(C(F)(F)F)n2)cc1)c1cccs1	67% (active)	6%	-6%	89% (active)	inactive	inactive	inactive	inactive
Cc1[nH]c(C)c(-c2ccc(-c3cccc(OC(F)(F)F)c3)nc2)c(=O)c1Cl	97% (active)	30%	-2%	98% (active)	inactive	inactive	inactive	inactive
Cc1cc(N[C@@H](CC(C)C)C(=O)NCc2cccc(F)c2)nc(NCCc2ccc(F)cc2)n1	6%	0%	-2%	90% (active)	inactive	inactive	inactive	inactive
CCc1ccc(S(=O)(=O)Nc2cccc(CCN3CCC(N4CCCCC4)CC3)c2)cc1	20%	21%	-4%	101% (active)	inactive	inactive	inactive	inactive
O=C(O)C1CC(=O)N(c2ccc(Cl)cc2)C1 (stereo not given)	33%	51% (active)	6%	97% (active)	inactive	inactive	inactive	inactive
Clc1cccc(Nc2ccc3c(N4CCCCC4)ncnc3n2)c1	93% (active)	54% (active)	0%	97% (active)	inactive	inactive	inactive	inactive
